Spn MK inh – S. pneumoniae mevalonate kinase inhibition; 0.48% of 65,000 active; inhibition, % at 10 µM; purified MK, PK/LDH-coupled NADH absorbance 340 nm;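 active = ranked among the strongest by inhibition in the single 10 µM screen, a fixed top-ranked set picked for dose follow-up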
PMK inhibit – inhibitors of Streptococcus pneumoniae phosphomevalonate kinase; AID 539; purified PMK, PK/LDH-coupled NADH absorbance 340 nm; 0.49% of 65,000 active; inhibition, % at 10 µM;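 active = top-ranked compounds by inhibition in the single 10 µM screen, taking a fixed number of the strongest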;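 note: 0% = full reaction with DMSO carrier and 100% = background rate without enzyme reaction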
Fluor 339 460 – intrinsic fluorescence of library compounds, ex339/em460 – biochemical, MLSMR library, data from DPM-DC assay, artefact control, profiling panel; 5.5% of 65,000 active; compound autofluorescence, ex339/em460 nm, NADH buffer; active compounds read high; 1 = no-compound wells, NADH background; fluorescence fold increase at 10 µM;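 active = at 10 µM, mean starting fluorescence two-fold or more over control wells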;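 note: signal is the first read of a kinetic run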
NADH enzymes – inhibition of NAD/NADH coupling enzymes, library profiling. coupled PK/LDH NADH assays, four targets. IC50, µM (highest dose often 10 µM), for the others: at the highest dose inhibition. 0.02% of 65,000 active. AID 774;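 active = single-dose screening hits from any of four coupled enzyme assays that gave an IC50 when retested across doses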;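 note: the DPM-DC format reads NADH fluorescence rather than 340 nm absorbance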
Spn DPM-DC inh – inhibitors of Streptococcus pneumoniae diphosphomevalonate decarboxylase. purified DPM-DC, PK/LDH coupled NADH fluorescence. calls only at 10 µM. 0.49% of 65,000 active. AID 556;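 active = the 320 compounds with the highest percent inhibition in the single-dose primary screen, excluding strongly autofluorescent ones, cut at about 32% in these data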;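 note: kinetic rate of NADH fluorescence loss reporting ADP formed by the decarboxylase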
Starred values were filed as active, the others as inactive; i = inactive; nt = no result shown; + = active, no number; [ ] = remark or other dose. Rows were chosen to be rich in hits. Some 6.6% of all compounds tested hit in one or more screens of this group.

SMILES | Spn MK inh | PMK inhibit | Fluor 339 460 | NADH enzymes | Spn DPM-DC inh
CCOc1ccc(-n2c(=O)c3c(C)c(C)sc3n(CC(=O)NCc3ccco3)c2=O)cc1 | 6 | 16 | 1.1 | 7% | i
CC1=CC(c2ccccc2)n2nc(N3C(=O)C4CC=CCC4C3=O)nc2N1 (stereo unspecified) | 2 | 12 | 2.3* | 7% | nt
CC(C)OCCCn1c(=NC(=O)c2ccncc2)c(C#N)cc2c(=O)n3ccccc3nc21 | 3 | 12 | 3.6* | 8% | nt
N#CC1=C(N)SC(N)=C(C#N)C1CCC1CCCCC1 | 6 | 8 | 1.1 | 10% | i
Cc1ccc2[nH]c(=O)c(CN(Cc3cccnc3)C(=O)c3ccncc3)cc2c1 | 7 | 0 | 1.6 | 2% | i
Cc1noc2nc(-c3cccs3)cc(-c3nnc4n3CCCCC4)c12 | 0 | 11 | 2.1* | 6% | nt
COCC(=O)Nc1nnc(-c2cccs2)s1 | 0 | 4 | 1.9 | 5% | i
O=C(NCc1ccc2c(c1)OCO2)c1cc(S(=O)(=O)N2CCCCC2)ccc1F | 0 | 12 | 1 | 4% | i
CCC(=O)Nc1ccc2c(c1)C(=O)N(C1CCCCC1)C2=O | 1 | 7 | 3.9* | 4% | nt
COc1ccccc1-n1cc(C(=O)NCC(=O)N2CCN(c3ccccn3)CC2)c2ccccc2c1=O | 4 | 0 | 1.2 | 1% | i
COCCNC(=O)c1c(N)n(/N=C/c2cccs2)c2nc3ccccc3nc12 | 0 | 0 | 2.5* | 2% | nt
CS(=O)(=O)N(CC(=O)NCCC1=CCCCC1)C1CCCCC1 | 6 | 13 | 1 | 6% | i
Nc1ccc2nc3n(c(=O)c2c1)CCC3 | 6 | 12 | 2.1* | 9% | nt
COc1cccc(-c2nc(NCC3CCCO3)c3ccccc3n2)c1O (stereo unspecified) | 0 | 21 | 1.1 | 7% | i
COc1ccc(C2(C(=O)NCCCN3CCOCC3)CCOCC2)cc1 | 3 | 12 | 1.1 | 5% | i
CCOC(=O)c1ccccc1NC(=O)CSc1nnc(Cc2cccn2C)n1-c1ccc(C)cc1 | 6 | 7 | 2* | 4% | i
Clc1ccc(-c2nc3nc4ccccc4nc3n2Cc2ccco2)cc1 | 1 | 0 | 1.9 | 0% | i
O=C(Nc1ccc(N2CCOCC2)cc1)C1CC1 | 5 | 0 | 1 | 2% | i
CCOc1ccc(N2CC(C(=O)OC)CC2=O)cc1 (stereo unspecified) | 8 | 0 | 0.58 | 16% | +
O=C1NCCN1C(=O)C12CC3CC(CC(C3)C1)C2 | 0 | 10 | 1.1 | 3% | i
CC1CCc2c(C(=O)N3CCN(S(=O)(=O)c4cccs4)CC3)csc2C1 (stereo unspecified) | 1 | 10 | 1 | 4% | i
OCCNc1nc2ccc(Cl)cc2[nH]1 | 0 | 6 | 1.1 | 2% | i
COc1ccc2nc(-c3ccccc3)[nH]c2c1 | 6 | 1 | 2.3* | 4% | nt
COC(=O)c1ccc(C(=O)OC)c(N)c1 | 6 | 0 | 4* | 3% | nt
CCOCC(=O)Nc1c(C(=O)Nc2ccccc2OC)oc2ccccc12 | 0 | 3 | 5.1* | 2% | nt
SMILES | Spn MK inh | PMK inhibit | Fluor 339 460 | NADH enzymes | Spn DPM-DC inh
COCc1nc(-c2ccc(-c3ccc(C)cc3)nc2OC)no1 | 0 | 14 | 1.9 | 7% | i
CS(=O)(=O)N(CCc1ccccc1)CC(=O)NCc1ccco1 | 6 | 6 | 1.1 | 4% | i
CCOC(=O)c1[nH]c2cc3c(cc2c1NC(=O)CN1CCCCC1C)OCO3 (stereo unspecified) | 6 | 6 | 2.3* | 6% | nt
N#Cc1nc(-c2ccco2)oc1N1CCOCC1 | 13 | 15 | 3.9* | 14% | nt
CCOCCCNC(=O)N[C@@H](Cc1ccccc1)C(=O)OC | 9 | 0 | 1.2 | 3% | i
CSCCC(NC(C)=O)C(=O)Oc1ccc2c3c(c(=O)oc2c1)CCCC3 (stereo unspecified) | 0 | 0 | 2.1* | 0% | nt
CCOC(=O)Cc1csc(NC(=O)CSc2ncnc3c2cnn3-c2ccc(OC)cc2)n1 | 11 | 12 | 2.5* | 9% | i
COC(=O)C1(C)NC(=O)c2ccccc2N1 (stereo unspecified) | 5 | 2 | 2.1* | 4% | nt
COc1ccc2c(c1)c(C(=O)CNc1nc(C)cs1)c(C)n2C | 0 | 27* | 1.2 | 9% | i
COc1ccc2[nH]c(=O)c(CN(C(C)=O)c3cccc(C)c3)cc2c1 | 0 | 7 | 3.2* | 5% | i
Cc1nc(-c2cnn(-c3ccccc3)c2)c2cc(C)oc2n1 | 0 | 4 | 2.7* | 2% | +[fluoresces]
CC1(C)CC(NC(=O)c2coc(=O)c(Br)c2)CC(C)(C)N1 | 13 | 7 | 2.1* | 14% | i
Cc1ccc(-c2nnn(CC(=O)N(CC(=O)NCC3CCCO3)c3ccc(F)c(Cl)c3)n2)o1 (stereo unspecified) | 0 | 44* | 1.1 | 15% | i
COc1ccc(C2C3=C(CC(C)(C)CC3=O)Nc3c2c(=O)[nH]c(=O)n3Cc2ccccc2)cc1 (stereo unspecified) | 6 | 12 | 1.4 | 6% | i
Cn1c(=O)[nH]c(=O)c2c1nc(N1CCOCC1)n2CCSc1ncccn1 | 0 | 5 | 1.1 | 2% | i
O=C(c1cccc(F)c1)N1CCN(Cc2ccco2)CC1 | 44* | 3 | 1.1 | 16% | i
COc1ccc2nc(NCCCNC(=O)c3cc(OC)c(OC)c(OC)c3)c(C#N)cc2c1 | 0 | 17 | 3.1* | 9% | nt
Cc1ccc(Nc2nc(OC(C(F)(F)F)C(F)(F)F)nc(N3CCOCC3)n2)cc1 | 9 | 3 | 1.1 | 5% | i
CC(=O)Nc1sc2c(c1C#N)CCCCC2 | 10 | 15 | 1 | 3% | i
C=CCOC(=O)C1=C(C)Nc2nc3ccccc3n2C1c1ccncc1 (stereo unspecified) | 10 | 6 | 1.5 | 5% | i
c1ccc2c(c1)NC1(CCCCC1)n1c-2nc2ccccc21 | 11 | 0 | 3.7* | 6% | nt
O=C(NCC1CCCO1)c1coc2nc3ccccc3nc12 (stereo unspecified) | 2 | 14 | 2.5* | 16% | +
COc1ccc(-c2ccc(-c3noc(C4CCCCC4)n3)c(OC)n2)cc1 | 6 | 10 | 3.7* | 8% | nt
N#Cc1nc(-c2ccc(Cl)cc2)oc1NCCc1ccccn1 | 7 | 0 | 2.4* | 2% | nt
CC(C)(C)OC(=O)N1CCC(C(=O)N2CCC[C@H]2C(=O)O)CC1 | 0 | 0 | 1.2 | 0% | i
CCOC(=O)c1[nH]c(C)c(C(=O)N2CCN(c3cccc(Cl)c3)CC2)c1C | 0 | 8 | 1.1 | 3% | i
COC(=O)c1cc(NCc2cccs2)ccc1N1CCOCC1 | 14 | 12 | 1.4 | 10% | i
Cc1sc2ncn(CC(=O)NCc3ccccn3)c(=O)c2c1S(=O)(=O)N1CCOCC1 | 5 | 5 | 1.1 | 3% | i
